# Screens (PubChem)
# ST2 inh: inhibitors of human ST2 (IL1RL1) binding to IL-33. AID 1259354. inhibition, % for hits at 17 µM. AlphaLISA ST2-Fc/biotin-IL-33 interaction, 1 h. Q01638. actives 2.3% (n = 78,000); in the data active = inhibition above about 30%
# Target sequence (Q01638 whole entry, looked up): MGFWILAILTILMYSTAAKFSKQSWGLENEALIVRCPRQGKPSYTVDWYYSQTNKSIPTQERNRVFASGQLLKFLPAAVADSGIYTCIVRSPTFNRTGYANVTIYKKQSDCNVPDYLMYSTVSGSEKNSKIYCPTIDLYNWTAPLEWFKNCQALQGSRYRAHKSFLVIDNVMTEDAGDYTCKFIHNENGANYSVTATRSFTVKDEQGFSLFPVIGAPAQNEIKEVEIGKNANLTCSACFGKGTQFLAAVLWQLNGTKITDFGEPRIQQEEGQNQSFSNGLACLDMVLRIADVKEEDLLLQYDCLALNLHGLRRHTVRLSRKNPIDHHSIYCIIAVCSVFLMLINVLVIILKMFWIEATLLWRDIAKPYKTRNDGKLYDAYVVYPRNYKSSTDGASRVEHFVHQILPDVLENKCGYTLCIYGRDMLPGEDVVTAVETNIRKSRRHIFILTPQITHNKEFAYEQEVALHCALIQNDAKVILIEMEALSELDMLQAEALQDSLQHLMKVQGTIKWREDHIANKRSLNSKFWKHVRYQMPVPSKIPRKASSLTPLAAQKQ
# * marks the source's active call; other numbers are inactive results; i = inactive; ! = not confirmed by another sample. This excerpt belongs to a sample that is enriched for hits.
SMILES,ST2 inh
CCOc1ccc(-c2cn(-c3cccc(Cl)c3)c(=O)[nH]2)cc1Cl,i
CCN(c1ccccc1)S(=O)(=O)c1cc([N+](=O)[O-])ccc1N,32%*
COc1ccc(C(=O)ON=C2c3ccccc3-c3ccccc32)cc1,40%*
Cc1cccc(C(=O)NC(NCc2ccccc2)C(Cl)(Cl)Cl)c1 (stereo not drawn),i
CCCS(=O)(=O)N1CCC(C(=O)N2CCCCC2)CC1,i
CCOC(=O)c1c(-c2ccccc2)csc1NC(=O)c1ccc(Br)o1,i
CN1C[C@@H](NC(=O)c2ccccn2)C[C@H]1c1nc(-c2ccccn2)no1,i
CN(C)c1ncc(CN2CCN(Cc3ccc(F)c(F)c3)C(CCO)C2)s1 (stereo not drawn),i
O=C(NC(Nc1ccccc1)C(Cl)(Cl)Cl)c1cccnc1 (stereo not drawn),i
O=C(NC1CCCC1)c1ccc(NC2=NC3CS(=O)(=O)CC3S2)cc1 (stereo not drawn),i
COc1cc(CCCO)cc(-c2cc(CCCO)cc(OC)c2O)c1O,i
O=C(NCc1ccco1)c1cc2cc3ccc(Cl)cc3nc2o1,34%*
Cc1ccnc(NC(c2cccnc2)c2ccc3cccnc3c2O)c1 (stereo not drawn),i
O=C(Cc1ccccc1)Nc1ncc2c(n1)CC(c1ccco1)CC2=O (stereo not drawn),i
NCCc1cccc(-c2cc(NCc3ccccn3)nc3[nH]ccc23)c1,35%*
CCC(C)c1ccccc1OCCCCN1CCCC1 (stereo not drawn),i
COC(=O)C1C(=O)C2=C(CC1C)NC(C)=C(C(=O)OC1CCCC1)C2c1ccccc1OC (stereo not drawn),i
COc1cc2c(cc1OC)C(C(=O)NCC1CCCO1)C(c1cccnc1)N(C)C2=O (stereo not drawn),i
CC(=O)N1c2ccccc2N=C(c2ccccc2)CC1c1ccccc1 (stereo not drawn),i
CCOc1ccc(-c2nc3s/c(=C\C=C\c4ccccc4OC)c(=O)n3n2)cc1,i
CC(C)CCNC(=O)C1(O)c2cc(Br)ccc2NC(=O)N1c1ccc(Cl)cc1 (stereo not drawn),i
CCC(=O)N/C(=N/OCc1ccc(F)cc1)c1nonc1NC(=O)CC,i
N#CSC(C#N)Cc1ccc([N+](=O)[O-])cc1 (stereo not drawn),51%*
O=C(CCn1c(=O)c2sccc2n(Cc2cccc([N+](=O)[O-])c2)c1=O)NCc1ccccc1,i
C=CCOc1ccc(/C=c2\sc3nc(=O)c(C)nn3c2=O)cc1,i
SMILES,ST2 inh
O=[N+]([O-])c1cc2c(cc1C=Nc1ccc(-c3nc4ccccc4o3)c(O)c1)OCO2,i
CCOc1cc(/C=C2/SC(=O)NC2=O)ccc1OCc1ccccc1,i
O=C(CCS(=O)(=O)c1cccc2cccnc12)Nc1ccc(F)cc1,i
Cc1cccc2oc(-c3cccc(N=Cc4ccc(O)cc4O)c3)nc12,i
O=C(NCCCN1CCOCC1)N1c2ccccc2Sc2ccccc21,i
COc1ccc(S(=O)(=O)N2CCN(c3nc(C)cc(N4CCOCC4)n3)CC2)cc1,i
CCOc1ccc(C2Nc3ccccc3NC3=C2C(=O)CCC3)cc1 (stereo not drawn),i
CSc1nc2n(n1)C(c1cccs1)C(C(=O)Nc1ccc(C)cc1C)=C(C)N2 (stereo not drawn),i
CCOc1ccc(/C=C2\SC(N3CC(C)OC(C)C3)=NC2=O)cc1OC (stereo not drawn),i
O=C(NC[C@H]1O[C@@H](CO)[C@@H](O)[C@H]1N1CCN(c2ccc(F)cc2)CC1)c1ccc(F)c(Cl)c1,34%*
O=C(CCC1CCCN(C(=O)CC2=CCCCC2)C1)N1CCN(Cc2ccccc2)CC1 (stereo not drawn),i
O=C(Nc1ccc2c(c1)OCO2)c1ccc(Br)cc1,i
CC(C)c1ccc(C2CC(c3ccc(Cl)cc3)Nc3nc(N)nn32)cc1 (stereo not drawn),i
COc1ccccc1C(=O)N1CCC2(CCCN(CC3CCC3)C2=O)C1 (stereo not drawn),i
O=C(Nc1nc2ccccc2s1)c1ccc(S(=O)(=O)N2CCOCC2)cc1,i
c1ccc(CN2CC[C@H](c3nnc(-c4cccnc4)o3)C2)cc1,34%*
CCOc1cccc2sc(NC(=O)c3ccc(OC)cc3)nc12,i
Cc1ccccc1OCCOc1ccc([N+](=O)[O-])cc1/C=C1\C(=O)NN(c2ccccc2)C1=O,35%*
COc1ccc(NC(=O)N2CCN(C)CC2)cc1,i
CNC(=O)c1ccc(/C=C2\Sc3ccccc3N(Cc3ccc(F)cc3)C2=O)cc1,i
O=C(C1CCCN1)N(Cc1ccccc1)Cc1nccs1 (stereo not drawn),i
CC(=O)c1ccc(NC(=O)c2ccc3nc(-c4ccco4)c(-c4ccco4)nc3c2)cc1,40%*
CCCSc1nc2nc3c(cc2c(=O)n1-c1ccc(OC)cc1)COC(C)(C)C3,44%*
O=C(NCCc1ccccc1)c1ccc2nc3ccsc3c(=O)n2c1,i
Cc1ccc(C(=O)/C=C(\c2ccccc2)N2CCCCC2)cc1,30%*
SMILES,ST2 inh
c1cnc(Nc2nc(-c3ccncc3)cs2)nc1,i
N#CN=C(N)CSc1nc(-c2ccccc2)cc(C(F)(F)F)c1C#N,i
O=C(CS(=O)(=O)c1cccc2nsnc12)Nc1ccccc1Br,i
O=C(NCc1scnc1-c1ccccc1)c1cn(CCc2ccccc2)nn1,i
COC(=O)c1c(NC(=O)c2ccc(OC)cc2)c2cc(NCc3ccccc3)cnc2n1C,i
CCOC(=O)C1(CCCc2ccccc2)CCCN(C(=O)c2ccsc2)C1 (stereo not drawn),i
O=C(Nc1ccccc1)Nc1cccc([N+](=O)[O-])c1,i
N[C@@H](CC(=O)O)c1ccccc1,i
CC(O)CNc1ccc(C(F)(F)F)cc1[N+](=O)[O-] (stereo not drawn),i
CC1=CC(C)(C)Nc2ccc(OC(=O)COc3ccc(Cl)cc3)cc21,i
Cc1ccc(NC(=O)Cn2c(-c3ccc4c(c3)OCO4)cn(-c3ccccc3)c2=O)cc1,31%*
COc1ccc(OCCCN2CCCCCC2)cc1,43%*
Cc1ccc2nc(NCc3cccnc3)c(C=NCc3cccnc3)c(=O)n2c1,i
CCN1CCN(c2cc(C)c3cc(NC(=O)CCC(=O)NCc4ccco4)ccc3n2)CC1,i
O=C1CCC(C(=O)N2CCCCCCC2)CN1CCc1ccccc1 (stereo not drawn),i
Cc1ccc(N=Cc2cc(C)cc([N+](=O)[O-])c2O)c(Cl)c1,30%*
Cc1ccc(NC(=O)C(c2ccccc2)c2ccccc2)c([N+](=O)[O-])c1,41%*
O=[N+]([O-])c1cc(C(F)(F)F)ccc1N1CCN(CCOc2nonc2-c2ccccc2)CC1,45%*
O=C(NC(Nc1ccc([N+](=O)[O-])cc1)C(=O)c1ccccc1)c1ccccc1 (stereo not drawn),i
CC(C)c1nccn1CCCNC(=O)c1ccc(-c2cc3ccccc3o2)nc1,i
CN(Cc1ccc2ccccc2n1)Cc1ccccc1C(=O)O,i
CC(C)Oc1ccc(C(=O)Nc2cccc(-c3nc4ncccc4o3)c2)cc1,i
Cc1nc(N2CCCC2C(=O)NCc2cccc(C(F)(F)F)c2)nc2cc(S(C)(=O)=O)ccc12 (stereo not drawn),i
CCCCC(=O)NCc1nc2cccnc2n1CCOC,i
Clc1cccc2c3c([nH]c12)CCN(Cc1cc2n(n1)CCNC2)C3,i
O=c1cc(CO)oc(C(Nc2ccccn2)c2ccc3c(c2)OCO3)c1O (stereo not drawn),i
CC(C)C(NS(=O)(=O)c1cccs1)C(=O)Nc1cccc2c1CCCC2 (stereo not drawn),i
